PLK1 PBD block: qHTS for Inhibitors of PLK1-PDB (polo-like kinase 1 - polo-box domain): Primary Screen | Potency, µM, inactives show max response, negative = inhibition, most hits filed as inhibitors | Plk1 PBD binding of FITC phosphopeptide, fluorescence polarization | actives 2.8% (n = 360,000) | AID 720504, 2013 | Serine/threonine-protein kinase PLK1 (Homo sapiens), P53350; also: potency is read from the fitted curve at half-maximal effect; series mostly up to about 57 µM; % is scaled to controls: 0 for no effect and ±100 for the full control effect; nearly all actives have a fitted effect of over 65% in size
CBFb RUNX1 block: qHTS Assay for Compounds Blocking the Interaction Between CBF-beta and RUNX1 for the Treatment of Acute Myeloid Leukemia | Runt-related transcription factor 1 (Homo sapiens) + Core-binding factor subunit beta … | AlphaScreen CBFb-His/RUNX1-biotin binding, biochemical | Potency, µM (top dose mostly 59.8 µM), inactives show at the top dose activity, negative = inhibition, actives largely listed as inhibitors | 230,000 tested, under 10 active; also: % of control where 0% means no effect
Target sequence (Q01196 whole entry, looked up): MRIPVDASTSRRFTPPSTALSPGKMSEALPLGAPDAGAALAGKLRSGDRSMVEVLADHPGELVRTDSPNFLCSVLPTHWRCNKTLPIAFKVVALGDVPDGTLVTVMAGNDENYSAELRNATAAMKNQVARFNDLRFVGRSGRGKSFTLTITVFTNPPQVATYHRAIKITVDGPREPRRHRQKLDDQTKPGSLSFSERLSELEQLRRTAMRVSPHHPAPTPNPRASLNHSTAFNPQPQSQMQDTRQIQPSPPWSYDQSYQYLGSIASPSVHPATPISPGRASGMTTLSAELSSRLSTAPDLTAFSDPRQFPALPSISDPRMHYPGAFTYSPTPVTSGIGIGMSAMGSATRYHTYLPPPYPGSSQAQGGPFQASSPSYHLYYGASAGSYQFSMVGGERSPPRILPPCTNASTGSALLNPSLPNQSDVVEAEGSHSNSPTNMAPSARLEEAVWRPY
Target sequence (Q13951 whole entry, looked up): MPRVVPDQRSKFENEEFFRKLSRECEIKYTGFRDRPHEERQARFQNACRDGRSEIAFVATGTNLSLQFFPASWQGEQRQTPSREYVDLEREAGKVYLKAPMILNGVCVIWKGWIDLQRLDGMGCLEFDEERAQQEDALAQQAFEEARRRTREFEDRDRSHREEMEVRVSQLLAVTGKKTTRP
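CBF-beta (His) and RUNX1 (biotin), 30 nM each; 20 min preassociation; + compound, 15 min; + beads 50 ng each (Ni, streptavidin), 90 min; RT; AlphaScreen read.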
VDR inh: Inhibitors of the vitamin D receptor (VDR): qHTS; Vitamin D3 receptor (Homo sapiens), P11473; VDR-SRC2-3 peptide fluorescence polarization, 2 h; Potency, µM, without a hit: max response, negative = inhibition, usual class: inhibitors; actives 0.93% (n = 400,000); also: potency is read from the fitted curve at half-maximal effect; % is scaled to controls: 0 for no effect and ±100 for the full control effect
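VDR–SRC2-3 interaction, FP format. Cmpds 23 nl via pintool, brief spin, 2 h ambient incubation.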
KCNH2 3.1 block: qHTS for Inhibitors of KCHN2 3.1: Mutant qHTS; Potassium voltage-gated channel subfamily H member 2, brain isoform KCNH2 3.1 (human); actives 0.95% (n = 340,000); activity change, % (tested at about 1.8 µM); AID 720553, 2013; U2OS KCNH2 3.1, thallium flux FluxOr; hits give low values;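 active = maximum activity change below -70%; inconclusive = maximum activity change from -70% to -50%; inactive = maximum activity change above -50%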;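 also: thallium influx rate constant from kinetic fluorescence after stimulation buffer; % is scaled to controls: 0 for no effect and ±100 for the full control effect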
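Measured as rate of thallium-driven FluxOr signal in transduced U2OS cells carrying the 3.1 channel, read kinetically for 2 min upon stimulation; values are rate constants scaled to DMSO control wells.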
KCNH2 WT inh: qHTS for Inhibitors of KCHN2 3.1: Wildtype qHTS. activity change, % at 1.84 µM. actives 0.37% (n = 340,000). Voltage-gated inwardly rectifying potassium channel KCNH2 (Homo sapiens), Q12809. AID 720551, 2013. U2OS, BacMam KCNH2, thallium flux FluxOr; hits give low values;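 active = maximum activity change below -70%; inconclusive = maximum activity change between -70% and -50%; inactive = maximum activity change above -50%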; also: % is scaled to controls: 0 for no effect and ±100 for the full control effect
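U2OS cells transduced with wild-type KCNH2 virus are loaded with FluxOr dye for 45 min, and thallium flux is measured in kinetic reads before and after stimulation buffer. Rate constants are normalized to DMSO controls.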
MBNL1 CUG block: qHTS Assay for Inhibitors of MBNL1-poly(CUG) RNA binding; Muscleblind-like protein 1 (Homo sapiens), Q9NR56; TR-FRET MBNL1-His/biotin-(CUG)12 binding, 665/545 ratio; Potency, µM (doses to about 57.5 µM), inactives show at the highest dose activity change, negative = inhibition, hits mostly inhibitors; actives 0.036% (n = 280,000); AID 2675, 2010; active = well fitted inhibition curve with a large enough effect in the signal ratio, with a control signal flat, not every such curve was filed as active; inconclusive = small, poorly fitted or top-dose-only effect, or effect the other way, or a change in a side signal; inactive = no such curve, though single readings can be large or run the other way; the % refers to the signal ratio; also: potency is read from the fitted curve at half-maximal effect; % is scaled to controls: 0 for no effect and ±100 for the full control effect
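Compound titration spanned 92 nM–58 uM against the MBNL1-His/biotin-(CUG)12 complex. After 60 min at room temperature with 5 nM streptavidin-XL665 and 0.055 ng/ul terbium anti-His, ratiometric 665/545 nm emission (Ex 340 nm) normalized to controls.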
TbPYK inh: qHTS of Trypanosoma Brucei Inhibitors: Confirmatory Assay for Cherry-picked Compounds | shares compounds with PLK1 PBD block | recombinant TbPYK, Kinase-Glo ATP luminescence | Potency, µM (top dose mostly 76.9 µM), without a hit: at the top dose activity change, negative = inhibition, usual class: inhibitors | actives 67% (n = 890); also: potency is read from the fitted curve at half-maximal effect; % is scaled to controls: 0 for no effect and ±100 for the full control effect; nearly all actives have a fitted effect of over 70% in size
TbPYK ADP-Glo: qHTS of Trypanosoma Brucei Inhibitors: Orthogonal Assay for Cherry-picked Compounds; shares compounds with PLK1 PBD block; recombinant TbPYK, ADP-Glo luminescence, 60 min; Potency, µM (doses to about 76.9 µM), for the others: top-dose activity change, negative = inhibition, actives largely listed as inhibitors; actives 62% (n = 890); also: potency is read from the fitted curve at half-maximal effect; % is scaled to controls: 0 for no effect and ±100 for the full control effect; nearly all actives have a fitted effect of over 75% in size
The depositor's hits bear a star; ? = inconclusive; . = no result given; [ ] = another dose, or the depositor's remark. Shown are actives, neighbours in structure and some others; about 3.8% of the full set was active somewhere. Unless noted, calls follow the shape of the dose curve; as a rule, active = well fitted curve in the direction sought with a large enough effect; inconclusive = small, poorly fitted or top-dose-only effect, or another doubt; inactive = no such curve, though single readings can be large; an effect the other way counts as inactive or inconclusive.

SMILES	PLK1 PBD block	CBFb RUNX1 block	VDR inh	KCNH2 3.1 block	KCNH2 WT inh	MBNL1 CUG block	TbPYK inh	TbPYK ADP-Glo
CCC1(CC)CCNC1=O	.	16%	12%	.	.	.	.	.
Cc1nn(Cc2ccccc2)c(C)c1C=C1C(=O)NC(=O)NC1=O	9.5µM*	1%	-26%	-1	-12	.	18µM*	32µM*
O=C1NC(=O)N(CCc2ccc(F)cc2)C(=O)/C1=C/c1ccco1	1.1µM*	?	39%	-9	0	6%	32µM*	?
CCC(Cl)[N+](=O)[O-] (stereo unspecified)	.	-10%[21.7 µM]	.	.	.	.	.	.
COc1cc(C=C2C(=O)NC(=O)NC2=O)ccc1OCc1ccc([N+](=O)[O-])cc1	6.7µM*	-6%	?	11	12	?	13µM*	28µM*
Cc1cccc2c1=NC(=O)/C(=C/c1c(O)[nH]c(=O)[nH]c1=O)C=2	7.5µM*	3%	?	-1	-10	?	25µM*	?
N#CCCn1cc(C=C2C(=O)NC(=O)NC2=O)c(-c2ccccc2)n1	2.7µM*	5%	-39%	3	2	7%	16µM*	32µM*
C=CCN1C(=O)NC(=O)/C(=C\c2ccc(-c3ccccc3[N+](=O)[O-])o2)C1=O	1.5µM*	15%	18µM*	-8	4	?	10µM*	25µM*
COc1ccc(CN2C(=O)NC(=O)/C(=C\c3ccco3)C2=O)cc1	1.2µM*	.	54%	-7	?	5%	28µM*	?
NCC1O[C@@H](O[C@H]2C(O)C(O[C@@H]3C(O[C@H]4OC(CO)C(O)C(O)C4N)C(N)CC(N)[C@H]3O)O[C@@H]2CO)C(N)C(O)C1O (stereo partly specified)	.	?	-1%	.	.	.	.	.
C=C(C)C(=O)CP(=O)(OCC)OCC	.	-1%	-7%	.	.	.	.	.
CN(CCc1ccc(Cl)c(Cl)c1)[C@@H]1CCCC[C@@H]1N1CCCC1	.	16%	-2%	.	.	.	.	.
Cc1ccc(-n2c(O)c(/C=N/c3ncc(Br)cc3Br)c(=O)[nH]c2=O)cc1	-12%	0%	2%	18	7	4%	.	.
Cc1ccccc1-c1cncnc1NCCc1cnc[nH]1	.	.	-11%	.	.	.	.	.
CN1CCN(C(=S)c2ccc([N+](=O)[O-])cc2)CC1	5.3µM*	-3%	?	1	4	?	5µM*	13µM*

Screening results from PubChem.
